# Results filed as inconclusive are left out. A call without a number means that no potency is given here. Values without a mark were called inactive. Calls of active or inactive are those of the source. Unless noted, the call rests on the fitted dose curve; in most records, active means well fitted curve in the direction sought with a large enough effect in the repeat runs; inconclusive means weak or mixed curves; inactive means no such curve, though single readings can be large; an effect the other way counts as inactive or inconclusive.
# Assays:
# [1] = qHTS assay to identify small molecule agonists of the peroxisome proliferator-activated receptor delta (PPARd) signaling pathway - cell viability counter screen (AID 743211); further: nearly all actives have a fitted effect of over 55% in size; further: potency means the concentration at half of the fitted maximal effect
# Summary of the method: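 Luminescent ATP viability assay (CellTiter-Glo, 30 min RT) in UAS-bla HEK293H cells carrying the PPAR delta reporter construct, 3000 cells/well, after a 17 h compound treatment at 37 C.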
# [2] = target: Peroxisome proliferator-activated receptor delta (Homo sapiens) (UniProt Q03181); test: qHTS assay to identify small molecule agonists of the peroxisome proliferator-activated receptor delta (PPARd) signaling pathway (AID 743212; calls by dose curve)
# Sequence of Peroxisome proliferator-activated receptor delta (Homo sapiens) (Q03181 whole entry, looked up): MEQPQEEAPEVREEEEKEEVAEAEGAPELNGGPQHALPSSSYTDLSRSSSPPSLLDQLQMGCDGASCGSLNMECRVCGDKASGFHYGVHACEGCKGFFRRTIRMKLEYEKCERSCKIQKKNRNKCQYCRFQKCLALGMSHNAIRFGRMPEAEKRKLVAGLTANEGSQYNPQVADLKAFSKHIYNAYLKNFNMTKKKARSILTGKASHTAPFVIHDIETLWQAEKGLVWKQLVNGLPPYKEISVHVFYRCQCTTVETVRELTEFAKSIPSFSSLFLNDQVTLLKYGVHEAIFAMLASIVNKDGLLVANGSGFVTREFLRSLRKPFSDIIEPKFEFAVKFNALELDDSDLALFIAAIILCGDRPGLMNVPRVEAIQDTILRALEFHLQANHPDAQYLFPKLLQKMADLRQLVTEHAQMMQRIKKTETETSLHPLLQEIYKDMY
# Summary of the method: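 Read-out: beta-lactamase FRET fluorescence after 2 h room-temperature incubation with LiveBLAzer B/G substrate. Cells were HEK293H carrying a UAS-bla reporter for PPARd, treated at 37 C with DMSO-dissolved compounds.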
# [3] = qHTS assay to identify small molecule antagonists of the peroxisome proliferator-activated receptor delta (PPARd) signaling pathway - cell viability counter screen (AID 743213); further: nearly all actives have a fitted effect of over 50% in size; further: potency means the concentration at half of the fitted maximal effect
# Summary of the method: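 In this counter screen, HEK293H cells carrying a UAS-beta-lactamase reporter are co-treated with test compounds and 300 nM L165041 (final) for 17 h at 37 C; cell viability is quantified by CellTiter-Glo luminescence.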
# [4] = qHTS assay to identify small molecule agonists of the farnesoid-X-receptor (FXR) signaling pathway - cell viability counter screen (AID 743218); further: nearly all actives have a fitted effect of over 45% in size
# Summary of the method: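 Quantitative HTS counter screen measuring ATP-based viability via CellTiter-Glo luminescence in HEK 293T cells carrying a UAS-driven beta-lactamase reporter, after 16 h compound exposure at 37 C.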
# [5] = qHTS assay to identify small molecule antagonists of the farnesoid-X-receptor (FXR) signaling pathway - cell viability counter screen (AID 743221; active means well fitted cell-killing curve with a large enough effect in the repeat runs, not every such curve was filed as active; further: nearly all actives have a fitted effect of over 50% in size)
# Summary of the method: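 In GeneBLAzer FXR-UAS-bla HEK 293T cells stimulated with 50 uM chenodeoxycholic acid (final), compounds acted for 16 h at 37 C. Viability was assessed afterwards by CellTiter-Glo luminescence.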
# [6] = target: Vitamin D3 receptor (Homo sapiens) (UniProt P11473); test: qHTS assay to identify small molecule agonists of the vitamin D receptor (VDR) signaling pathway (AID 743222; calls by dose curve)
# Sequence of Vitamin D3 receptor (Homo sapiens) (P11473 whole entry, looked up): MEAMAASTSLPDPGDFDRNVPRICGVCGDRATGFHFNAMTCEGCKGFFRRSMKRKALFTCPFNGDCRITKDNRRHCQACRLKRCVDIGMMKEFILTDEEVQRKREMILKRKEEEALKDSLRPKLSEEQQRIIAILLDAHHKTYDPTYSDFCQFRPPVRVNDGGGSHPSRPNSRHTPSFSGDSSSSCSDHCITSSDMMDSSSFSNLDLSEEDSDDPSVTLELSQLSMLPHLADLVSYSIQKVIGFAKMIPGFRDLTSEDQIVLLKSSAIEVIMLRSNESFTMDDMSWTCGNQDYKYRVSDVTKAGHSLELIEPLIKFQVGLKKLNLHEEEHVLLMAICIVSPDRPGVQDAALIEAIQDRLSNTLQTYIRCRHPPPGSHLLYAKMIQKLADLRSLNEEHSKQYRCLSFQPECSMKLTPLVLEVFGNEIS
# Summary of the method: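 Tox21 cell reporter format: VDR-bla line, 16 h compound exposure in 5% CO2 at 37C, then fluorescence intensity after 2 h with LiveBLAzer B/G FRET substrate.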
# [7] = target: Vitamin D3 receptor (Homo sapiens) (UniProt P11473); test: qHTS assay to identify small molecule antagonists of the vitamin D receptor (VDR) signaling pathway (AID 743223; active means well fitted inhibition curve with a large enough effect in the signal ratio in the repeat runs, not every such curve was filed as active; the % refers to the signal ratio)
# Summary of the method: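 Agonist 1alpha,25-dihydroxyvitamin D3 (3 nM in well) was added with each compound to VDR-bla cells preincubated 4 h. Cells stood 16 h at 37C, then FRET substrate 2 h at room temperature; fluorescence intensity recorded.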
# [8] = target: Bile acid receptor (Homo sapiens) (UniProt Q96RI1); test: qHTS assay to identify small molecule antagonists of the farnesoid-X-receptor (FXR) signaling pathway (AID 743217; active means well fitted inhibition curve with a large enough effect in the signal ratio in the repeat runs, not every such curve was filed as active; the % refers to the signal ratio)
# Sequence of Bile acid receptor (Homo sapiens) (Q96RI1 whole entry, looked up): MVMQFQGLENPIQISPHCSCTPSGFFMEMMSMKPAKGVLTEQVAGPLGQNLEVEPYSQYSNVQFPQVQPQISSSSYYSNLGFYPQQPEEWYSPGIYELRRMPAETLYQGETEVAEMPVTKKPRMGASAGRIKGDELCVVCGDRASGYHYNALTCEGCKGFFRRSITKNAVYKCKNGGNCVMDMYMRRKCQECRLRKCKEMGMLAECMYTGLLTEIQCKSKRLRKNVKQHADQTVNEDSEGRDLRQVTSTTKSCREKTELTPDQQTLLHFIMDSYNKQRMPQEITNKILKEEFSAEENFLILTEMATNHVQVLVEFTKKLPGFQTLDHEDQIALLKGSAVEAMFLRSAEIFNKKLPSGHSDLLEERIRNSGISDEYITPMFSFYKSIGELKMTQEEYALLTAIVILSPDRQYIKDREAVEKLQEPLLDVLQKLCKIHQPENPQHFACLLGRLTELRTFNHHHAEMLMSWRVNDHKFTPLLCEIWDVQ
# Summary of the method: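 Test compounds are pin-transferred onto FXR-bla HEK 293T cells, then chenodeoxycholic acid is added at 50 uM final. After 16 h at 37 °C, LiveBLAzer B/G substrate is applied for 2 h at room temperature and fluorescence read.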
# [9] = target: Bile acid receptor (Homo sapiens) (UniProt Q96RI1); test: qHTS assay to identify small molecule agonists of the farnesoid-X-receptor (FXR) signaling pathway (AID 743220; active means well fitted activation curve with a large enough effect in the signal ratio in the repeat runs, not every such curve was filed as active; the % refers to the signal ratio)
# Summary of the method: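 FXR-UAS-bla HEK 293T cells carrying a UAS-driven beta-lactamase reporter were plated for 5 h at 37C/5% CO2, then exposed to DMSO-dissolved Tox21 10K compounds for 16 h at 37C. A LiveBLAzer B/G FRET substrate was loaded for 2 h at room temperature before fluorescence reading.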
# [10] = target: Peroxisome proliferator-activated receptor delta (Homo sapiens) (UniProt Q03181); test: qHTS assay to identify small molecule antagonists of the peroxisome proliferator-activated receptor delta (PPARd) signaling pathway (AID 743215; active means well fitted inhibition curve with a large enough effect in the signal ratio in the repeat runs, not every such curve was filed as active; the % refers to the signal ratio;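 further: cells stimulated with agonist L165041 at 300 nM final during compound exposure; series mostly up to about 62 µM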)
# Summary of the method: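 Here, a reporter line (HEK293H, beta-lactamase under a UAS) measures PPARd signaling. Compounds are tested against agonist L165041 at 300 nM final concentration over 17 h at 37 C, with fluorescence read after substrate.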
structure (smiles),measurement,setting,value
CCCC(=O)OCC,Potency,[1],inactive
same,outcome,[2],inactive
same,Potency,[3],inactive
same,Potency,[4],inactive
same,Potency,[5],inactive
same,outcome,[6],inactive
same,Potency,[7],inactive
C=CC(C)(CCC=C(C)C)OC(=O)c1ccccc1 (configuration not stated),Potency,[1],inactive
same,Potency,[3],inactive
same,outcome,[8],inactive
same,Potency,[4],inactive
same,outcome,[9],inactive
same,Potency,[5],inactive
C=CCCCCCC,Potency,[1],inactive
same,Potency,[3],inactive
same,outcome,[8],inactive
same,Potency,[4],inactive
same,outcome,[9],inactive
COCCO,Potency,[1],inactive
same,outcome,[2],inactive
same,Potency,[3],inactive
same,Potency,[5],inactive
same,outcome,[6],inactive
same,Potency,[7],inactive
CC(C)=CCCC(C)CC=O (configuration not stated),Potency,[1],inactive
same,Potency,[3],inactive
same,outcome,[8],inactive
same,Potency,[4],inactive
same,outcome,[9],inactive
same,Potency,[5],inactive
same,outcome,[6],inactive
CCCCCc1ccc(N)cc1,Potency,[1],inactive
same,outcome,[2],inactive
same,Potency,[4],inactive
same,outcome,[6],inactive
same,Potency,[7],inactive
Cc1ccc(C(N)=O)cc1N,Potency,[1],inactive
same,outcome,[2],inactive
same,Potency,[3],inactive
same,Potency,[4],inactive
same,outcome,[6],inactive
same,Potency,[7],inactive
CC(=O)/C=C/C1C(C)=CCCC1(C)C (configuration not stated),Potency,[1],inactive
same,Potency,[3],inactive
same,outcome,[8],inactive
same,Potency,[4],inactive
same,outcome,[9],inactive
same,Potency,[5],inactive
same,outcome,[6],inactive
same,Potency,[7],inactive
Cc1ccc(C(=O)C(C)CN2CCCCC2)cc1 (configuration not stated),Potency,[1],inactive
same,Potency,[3],inactive
same,outcome,[8],inactive
same,Potency,[4],inactive
same,outcome,[9],inactive
same,Potency,[5],inactive
same,outcome,[6],inactive
same,Potency,[7],inactive
Nc1cnn([C@@H]2O[C@H](CO)[C@@H](O)[C@H]2O)c(=O)n1,Potency,[1],inactive
same,outcome,[2],inactive
same,outcome,[10],inactive
same,outcome,[9],inactive
same,outcome,[6],inactive
same,Potency,[7],inactive
CCOc1cc(OCC)c(C(=O)CCC(=O)O)cc1OCC,Potency,[1],inactive
same,Potency,[3],inactive
same,outcome,[10],inactive
same,Potency,[4],inactive
same,Potency,[5],inactive
O=C1c2cccc(O)c2C(=O)c2c(O)cc(CO)cc21,Potency,[1],inactive
same,Potency,[3],inactive
same,outcome,[8],inactive
same,Potency,[4],inactive
same,outcome,[9],inactive
same,Potency,[5],inactive
same,outcome,[6],inactive
same,Potency,[7],inactive
CCOC(=O)[C@H](CCc1ccccc1)N[C@H]1CCc2ccccc2N(CC(=O)O)C1=O,Potency,[1],29.8 µM (active)
same,Potency,[3],26.6 µM (active)
OC(CCN1CCCCC1)(c1ccccc1)C1CCCCC1 (configuration not stated),Potency,[1],inactive
same,outcome,[2],inactive
same,Potency,[4],inactive
same,Potency,[5],inactive
Cc1ccccn1,Potency,[1],inactive
same,Potency,[3],inactive
same,outcome,[8],inactive
same,Potency,[4],inactive
same,outcome,[9],inactive
same,Potency,[5],inactive
same,outcome,[6],inactive
same,Potency,[7],inactive
CCCC(C)C,Potency,[1],inactive
same,outcome,[2],inactive
same,outcome,[10],inactive
same,Potency,[5],inactive
same,outcome,[6],inactive
same,Potency,[7],inactive
C=CC(=O)OCCOC(=O)CCC(=O)O,Potency,[1],inactive
same,Potency,[3],inactive
same,outcome,[10],inactive
same,outcome,[8],inactive
same,outcome,[9],inactive
same,outcome,[6],inactive
same,Potency,[7],inactive
CC(=O)OCCc1ccccc1,Potency,[1],inactive
same,outcome,[2],inactive
same,Potency,[3],inactive
same,Potency,[4],inactive
same,Potency,[5],inactive
same,outcome,[6],inactive
same,Potency,[7],inactive
COc1ccc([C@@H]2Sc3ccccc3N(CCN(C)C)C(=O)[C@@H]2OC(C)=O)cc1,Potency,[1],inactive
same,outcome,[2],inactive
same,outcome,[10],inactive
same,Potency,[4],inactive
same,Potency,[5],inactive
same,outcome,[6],inactive
same,Potency,[7],inactive
CC(=O)O[C@@H]1C(=O)O[C@@H]2[C@H]1OC(=O)[C@@H]2OC(C)=O,Potency,[1],inactive
same,outcome,[2],inactive
same,Potency,[4],inactive
same,Potency,[5],inactive
Oc1ccc(C(O)CNCCCCCCNCC(O)c2ccc(O)c(O)c2)cc1O (configuration not stated),Potency,[1],inactive
same,outcome,[2],inactive
same,Potency,[3],inactive
same,Potency,[4],inactive
same,Potency,[5],inactive
same,outcome,[6],inactive
same,Potency,[7],inactive
CCCC[C@H]1CN(CC2CCOCC2)C(=O)OC12CCN(C1(C)CCN(C(=O)c3c(C)ncnc3C)CC1)CC2,Potency,[1],inactive
same,outcome,[2],inactive
same,Potency,[4],inactive
same,Potency,[5],inactive
Oc1ccc(O)c2c(O)cccc12,Potency,[1],inactive
same,outcome,[2],inactive
same,outcome,[10],inactive
same,Potency,[4],inactive
same,Potency,[5],inactive
same,outcome,[6],inactive
O=[N+]([O-])c1cc[n+]([O-])cc1,Potency,[1],inactive
same,Potency,[3],inactive
same,outcome,[8],inactive
same,Potency,[4],inactive
same,outcome,[9],inactive
same,Potency,[5],inactive
same,outcome,[6],inactive
CCCCCCCCCO,Potency,[1],inactive
same,Potency,[3],inactive
same,outcome,[8],inactive
same,Potency,[4],inactive
same,outcome,[9],inactive
same,Potency,[5],inactive
same,outcome,[6],inactive
same,Potency,[7],inactive
COC(=O)CSc1cc(N=c2sc(=O)n3n2CCCC3)c(F)cc1Cl,Potency,[1],inactive
same,outcome,[2],inactive
same,outcome,[8],inactive
same,outcome,[9],inactive
same,Potency,[5],inactive
same,outcome,[6],inactive
same,Potency,[7],inactive
Cn1c(=O)c2c(ncn2CC(O)CO)n(C)c1=O (configuration not stated),Potency,[1],inactive
same,outcome,[2],inactive
same,outcome,[8],inactive
same,outcome,[6],inactive
NC[C@H]1O[C@H](O[C@H]2[C@H](O)[C@@H](O[C@H]3O[C@H](CO)[C@@H](O)[C@H](N)[C@H]3O)[C@H](N)C[C@@H]2N)[C@H](O)[C@@H](O)[C@@H]1O,"activity change, negative = cytotoxicity",[1],-7.03% [at 5.95 µM]
same,activation,[2],-4.29% [at 5.95 µM]
same,"viability change, negative = cytotoxic",[3],-5.87% [at 6.26 µM]
same,"viability change, negative = cytotoxic",[4],5.82% [at 5.95 µM]
same,"activity change, negative = cytotoxicity",[5],-10.3% [at 5.95 µM]
same,activation,[6],-7.13% [at 6.01 µM]
same,"activity change, negative = inhibition",[7],5.88% [at 6.95 µM]
Nc1ccc(C(=O)Nc2ccccc2N)cc1,Potency,[1],inactive
same,outcome,[2],inactive
same,Potency,[5],inactive
same,Potency,[7],inactive
CC(C)(Oc1ccc(Cl)cc1)C(=O)OCCCOC(=O)C(C)(C)Oc1ccc(Cl)cc1,Potency,[1],inactive
same,Potency,[3],inactive
same,outcome,[10],inactive
same,Potency,[4],inactive
same,outcome,[6],inactive
same,Potency,[7],inactive
